Screens from PubChem.
Only some compounds are listed: those with a hit (about 11% of all), similar ones and a draw of the others.
hNpr1 antagonist: Natriuretic polypeptide receptor (hNpr1) antagonism - Primary qHTS; Potency, µM (titrated, usually from 46.3 µM), for inactives: top-dose activity change, negative = inhibition, most hits filed as inhibitors; 76,000 tested, 1.6% active; AID 1347048, 2019; HEK293 hNpr1 GloSensor cGMP, ANP-stimulated luminescence; calls by dose curve; note: nearly all actives have a fitted effect of over 60% in size
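Compound pre-incubated 30 min at room temperature on GloSensor-loaded HEK293 cells stably carrying hNpr1 and the pGS-40F cGMP biosensor. Stimulation uses hNppA at 0.1 nM final; luminescence is taken at baseline and 20 min post-agonist.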
HEK293 tox: Cytotoxic Profiling in HEK 293 Cell Line of Diverse Libraries Using Quantitative High-Throughput Screening; HEK 293 viability, ATP luminescence (CellTiter-Glo), 48-72 h; Potency, µM (series often up to 115 µM), without a hit: top-dose activity change, negative = cytotoxicity, hits mostly inhibitors; 94,000 tested, 6.6% active; note: nearly all actives have a fitted effect of over 60% in size
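ATP-coupled CellTiter-Glo luminescence served as viability read-out, recorded 10 min after reagent addition at room temperature. HEK 293 cells, 250 cells/well, had been incubated with pintool-transferred compound for 48 or 72 hr at 37 degree Celsius.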
NIH3T3 tox: Cytotoxic Profiling in NIH 3T3 Cell Line of Diverse Libraries Using Quantitative High-Throughput Screening. NIH 3T3 viability, CellTiter-Glo ATP luminescence, 48-72 h. Potency, µM (series often up to 96.7 µM), for the others: at the highest dose activity change, negative = cytotoxicity, usual class: inhibitors. 94,000 tested, 4.3% active; note: nearly all actives have a fitted effect of over 55% in size
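ATP-dependent luminescence (CellTiter-Glo) served as the viability signal for NIH 3T3 cells treated with compound for 48 or 72 hr at 37 °C.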
FLuc inh: Firefly luciferase inhibition profiling of diverse chemical library using quantitative high-throughput screening. Luciferin 4-monooxygenase (Photinus pyralis), P08659. purified P. pyralis luciferase, luminescence, biochemical. Potency, µM (top dose mostly 115 µM), actives largely listed as inhibitors. 76,000 tested, 2.5% active; note: nearly all actives have a fitted effect of over 65% in size
Target sequence (P08659 whole entry, looked up): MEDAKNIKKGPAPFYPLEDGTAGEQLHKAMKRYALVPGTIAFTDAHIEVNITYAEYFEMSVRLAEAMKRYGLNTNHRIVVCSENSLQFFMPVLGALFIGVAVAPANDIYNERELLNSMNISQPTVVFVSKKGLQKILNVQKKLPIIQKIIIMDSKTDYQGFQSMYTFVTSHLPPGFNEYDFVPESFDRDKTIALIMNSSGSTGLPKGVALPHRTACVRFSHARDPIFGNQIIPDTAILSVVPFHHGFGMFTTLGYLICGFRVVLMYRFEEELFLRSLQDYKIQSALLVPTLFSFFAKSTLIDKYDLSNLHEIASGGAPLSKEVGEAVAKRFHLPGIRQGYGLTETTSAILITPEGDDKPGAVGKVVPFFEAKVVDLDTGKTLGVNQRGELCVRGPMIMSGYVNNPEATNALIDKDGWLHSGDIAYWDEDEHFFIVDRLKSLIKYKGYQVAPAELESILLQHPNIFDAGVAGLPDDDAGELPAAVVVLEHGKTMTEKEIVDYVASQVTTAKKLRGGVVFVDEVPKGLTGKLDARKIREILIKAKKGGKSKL
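Luminescence read by CCD imager after adding enzyme (10nM final) to wells holding compound, titrated in qHTS. Substrates 10uM each D-luciferin and ATP; buffer 50mM Tris acetate pH 7.5, 10mM Mg acetate, Tween-20, BSA.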
Numbers without * were called inactive; i = inactive; ? = inconclusive; nt = no result given; [ ] = another dose, or the depositor's remark. Unless noted, calls come from the whole dose curve; as a rule, active = well fitted curve in the direction sought with a large enough effect; inconclusive = small, poorly fitted or top-dose-only effect, or another doubt; inactive = no such curve, though single readings can be large; an effect the other way counts as inactive or inconclusive. % is set by controls: 0 for no effect and ±100 for the full control effect; potency is the fitted concentration of half-maximal effect.

SMILES	hNpr1 antagonist	HEK293 tox	NIH3T3 tox	FLuc inh
COc1ccc2[nH]c(CNC(=O)C(c3ccc(F)cc3)N(C)C)cc2c1 (stereo not drawn)	-10%	?	-22%	i
Cc1cc(NC(=O)c2ccc3c(c2)N(C)C2CCCN2C3=O)ccc1Br (stereo not drawn)	-6%	3%	i	?
COc1ccc([C@H]2C[C@@H](O)[C@@H](O)[C@@H]2NCc2cn(C)c3ccccc23)cc1	-24%[70.6 µM]	?	89µM*	i
COc1ccc(CNC(=O)CC2CCCCN(C)C2=O)cc1 (stereo not drawn)	nt	-7%	-20%	nt
CCOc1ccccc1CN1CCC2(CCN(CCc3ccc(OC)cc3)CC2)Oc2ccccc21	3%	?	?	i
Cc1cccc(CNC(=O)C2CC(c3ccc(F)c(C)c3)CN(C(=O)c3ccccc3)C2)c1 (stereo not drawn)	-4%	40µM*	25µM*	i
COC(=O)c1cccc(NC(=O)c2ccc3c(c2)N(C)C2CCCCN2C3=O)c1 (stereo not drawn)	-3%	?	?	?
O=C(CCCc1ccccc1)N1CC(CO)C2(CCNCC2)C1 (stereo not drawn)	nt	i	i	nt
Cc1oc(C(O)c2cncnc2)nc1C(=O)Nc1ccc(N2CCOCC2)cc1 (stereo not drawn)	-2%[70.6 µM]	-12%[172 µM]	?	18µM*
O=C1CCN(S(=O)(=O)c2ccccc2)CCCN(C(=O)C2CCCCC2)CCN1	-8%	-24%	-13%	i
Cc1nn(C)c(C)c1S(=O)(=O)N1CCCC(C(=O)N2CCCn3nc(-c4ccc(F)cc4)cc3C2)C1 (stereo not drawn)	nt	32µM*	?	nt
O=C(Cn1ccn2nc3c(c2c1=O)CCCCC3)Nc1ccccc1F	0%	-26%	-10%	45µM*
CC(C)CCN1CCC(N2CCN(S(=O)(=O)c3ccc4c(c3)CCC4)CC2)C1=O (stereo not drawn)	4%	?	-27%	i
CCn1nccc1C(=O)N1CCC2(CC1)NCCc1c2[nH]c2ccccc12	3%	?	-21%	i
COc1ccc2[nH]c3c(c2c1)CCNC31CCN(Cc2ccc(F)c(F)c2)CC1	-12%	?	35µM*	i
COCCNc1ncc(-c2cccc(N)c2)c2c1OCC2	-17%[70.6 µM]	?	?	25µM*
Cc1ccc(C2Cn3nnc(C(=O)N4CCC(C(=O)NC5CCC(C)CC5)CC4)c3CO2)cc1 (stereo not drawn)	-4%	-15%	-22%	28µM*
O=C(c1n[nH]c2ccccc12)N1CCCC1c1nc(CCOCC2CCOCC2)no1 (stereo not drawn)	3%	-6%	-4%	i
CN(C)[S+](=O)([O-])c1ccc2c(c1)OCCN(Cc1ccccc1F)C2	-10%[70.6 µM]	?	?	i
O=C(CCC(=O)n1ncc2c(Cl)cccc21)N1CCC(Cc2nc(C3CCOCC3)no2)CC1	13µM*	?	-15%	i
O=C(Nc1ccccc1F)NC1CCN(Cc2cccc(-c3ccc(F)c(F)c3)c2)CC1	nt	?	11µM*	nt
COc1ccc(-c2nc(C(C)C)nc3c2CCN(C(=O)c2ccc(C)cc2)CC3)cc1	5%	?	?	i
O=C(NCCc1ccccc1)c1ccc2nnc(-c3ccoc3)n2c1	nt	?	-29%	nt
COc1cc(NC(=O)Cn2c(-c3ccc(Cl)cc3)nc(C)c(CCO)c2=O)cc(OC)c1	0%	?	-1%	i
COCc1ccc2c(c1)c(OC(C)(C)C(=O)NCCc1cccnc1)nn2CCC(C)C	3%[70.6 µM]	?	?	i
SMILES	hNpr1 antagonist	HEK293 tox	NIH3T3 tox	FLuc inh
Cc1ccc([S+](=O)([O-])NC2CCCN(CCn3nc4n(c3=O)CCCC4)C2)cc1 (stereo not drawn)	nt	-2%	-3%	nt
Cc1cccc(CN2CCc3c(n(Cc4cccnc4)n(-c4ccccc4)c3=O)C2)n1	-5%[70.6 µM]	-2%[172 µM]	100µM*	i
CC(=O)NC[C@H]1O[C@H](Cc2cc(-c3ccc(F)cc3)on2)CC[C@@H]1O	?	-17%[172 µM]	-7%[138 µM]	?
COCCCNC(=O)C1CCCN1Cc1cccc(-c2ccc(C)c(Cl)c2)c1 (stereo not drawn)	nt	?	40µM*	nt
O[C@@H]1C[C@@H](c2nc(-c3ccc4c(c3)OCO4)no2)N(Cc2ccccc2)C1	-5%[70.6 µM]	?	?	50µM*
CC(=O)N1CCN(c2nc(-c3c(C)noc3C)cc3cc(C(C)C)oc23)CC1	-2%[70.6 µM]	?	50µM*	i
Cc1cc(C)cc(C(=O)N2c3ccccc3CC2c2nc(C3CC3)no2)c1 (stereo not drawn)	-20%	?	?	i
CC1CCC(NC(=O)c2nnn3c2COC(c2ccc(F)cc2)C3)CC1 (stereo not drawn)	?	?	-17%	i
c1ccc(Oc2ccc(Nc3cnc4ccc(N5CCOCC5)nn34)cc2)cc1	?	?	45µM*	i
CC(C)OCCCNC(=O)C1CCCN1Cc1ccc(-c2cncnc2)cc1 (stereo not drawn)	nt	-1%	-16%	nt
O=C(c1ccc(C(F)(F)F)cc1)N1CCC(C(=O)N2CCCC(c3nc4ncccc4[nH]3)C2)CC1 (stereo not drawn)	nt	?	-31%	nt
COc1ccccc1-c1ccc(CN2CCCCC2C(=O)NCCc2ccccc2)cc1 (stereo not drawn)	nt	40µM*	40µM*	nt
CNC(=O)[C@H]1C[C@]2(CCCCN(CCO)C2=O)N(C(=O)Cc2cccs2)[C@H]1c1ccco1	nt	35µM*	?	nt
Cc1cc2c(-c3cccc(OC(C)C)c3)nc(-c3c(C)noc3C)cc2[nH]1	-1%[70.6 µM]	28µM*	50µM*	i
COc1ccc(NC(=O)N[C@@H]2C=C[C@@H](c3c(C)nn(CCC#N)c3C)C2)cc1	-13%[70.6 µM]	?	?	i
Cc1nn(-c2ccc(F)cc2)c(C)c1[C@@H]1C=C[C@@H](NCc2ccc(C(C)C)cc2)C1	?	11µM*	10µM*	i
Cc1cccc(CC(=O)N2CCC3(CCC(=O)N(CC4CC4)CC3)CC2)c1	nt	-24%	?	nt
O=C(NCc1cccs1)C1CCCN(c2ccnc3ccnn23)C1 (stereo not drawn)	nt	89µM*	?	nt
CN1CCC(N(Cc2ccccc2)[C@@H]2C[C@@H]3CO[C@H](c4ccccc4)C[C@@H]3C2)CC1	nt	?	14µM*	nt
COc1ccc(CC(=O)N2CCCC(C(=O)N3CCC(c4nc5ncccc5[nH]4)CC3)C2)cc1 (stereo not drawn)	nt	-11%	-19%	nt
O=C(NC1CC1)c1cc(-c2cccc(C(F)(F)F)c2)c2nncn2n1	nt	-29%	-29%	nt
Cc1cccc(NC(=O)c2ccc3c(c2)N(C)C2CCCCCN2C3=O)c1 (stereo not drawn)	-1%	?	?	35µM*
